The list is not random: actives were taken first. Their share in the collection is about 1.9%.
S1P4 agonist: S1P4 receptor agonists, primary screen, cell-based | Sphingosine 1-phosphate receptor 4 (Homo sapiens), O95977 | S1P4-expressing cell line, agonist reporter assay | activation, % at 4.98 µM | hit rate 0.35% among 220,000 | AID 1509, 2009; in the data active means activation above about 11%
Target sequence (O95977 whole entry, looked up): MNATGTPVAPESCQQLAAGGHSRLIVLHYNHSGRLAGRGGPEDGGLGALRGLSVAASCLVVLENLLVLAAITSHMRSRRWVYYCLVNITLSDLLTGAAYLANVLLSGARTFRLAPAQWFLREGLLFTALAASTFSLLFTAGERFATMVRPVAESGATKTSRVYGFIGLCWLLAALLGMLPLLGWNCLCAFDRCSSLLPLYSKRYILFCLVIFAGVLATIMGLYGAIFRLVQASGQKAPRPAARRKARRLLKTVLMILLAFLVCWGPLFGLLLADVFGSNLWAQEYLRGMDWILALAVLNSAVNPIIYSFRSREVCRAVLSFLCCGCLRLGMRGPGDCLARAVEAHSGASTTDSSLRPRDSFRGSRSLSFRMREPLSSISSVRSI
EP2 antag: human EP2 receptor antagonists, primary screen, TR-FRET cAMP, C6 glioma cells; Prostaglandin E2 receptor EP2 subtype (Homo sapiens), P43116; C6 glioma cells expressing human EP2; cells stimulated with saturating PGE2; inhibition, % at 25 µM; hit rate 0.52% among 260,000;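 active means percent inhibition above 40 after rounding to a whole number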;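 further: rat C6 glioma host cells with rolipram phosphodiesterase inhibitor present; the protocol text gives 20 µM as final concentration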
EP2 modulator: EP2 receptor modulators, cAMP readout, primary screen, cell-based, HTRF cAMP, PGE2 stimulation; induction, % at 25 µM; AID 940, 2007; EP2-expressing cells, cAMP HTRF FRET, PGE2 co-stimulation; hit rate 0.83% among 260,000; Prostaglandin E2 receptor EP2 subtype (Homo sapiens), P43116;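 active means compounds whose cAMP rise, as percent of the full-agonist control response, exceeds 60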;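 further: rat C6 glioma line stably carrying human EP2 under a CMV promoter; the protocol text gives 20 µM as final concentration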
Pf gamet viab: late stage P. falciparum gametocyte viability inhibitors, primary screen, ATP luminescence, HTS; inhibition, % at 10.9 µM; hit rate 0.065% among 150,000; P. falciparum stage V gametocytes, 24 h;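 active means inhibition above the mean plus 3 SD of compounds within the control limits, set per campaign, cut at about 38% in these data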
S1P3 antag: S1P3 receptor antagonists, primary screen, cell-based | CHO S1P3 NFAT-BLA reporter, FRET fluorescence, antagonist mode | inhibition, % at 4.98 µM | hit rate 0.27% among 170,000 | AID 485, 2006;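 active means inhibition above the plate cutoff, the mean inhibition of test wells on that plate plus 3 SD, cut at about 28% in these data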;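 further: cells challenged with S1P at its EC80 of 0.8 µM; blue over green emission ratio from cleaved BLA substrate after 4 h stimulation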
S1P4 antagonist: S1P4 receptor antagonists, primary screen, cell-based; inhibition, % at 4.98 µM; S1P4-expressing cells, antagonist mode, reporter read-out; hit rate 0.26% among 220,000; AID 1510, 2009; in the data active means inhibition above about 29%
S1P4 antag cf: S1P4 receptor antagonists, human, confirmation, cell-based; shares compounds with S1P4 antagonist; S1P4-expressing cell line, antagonist mode, reporter read-out; inhibition, % at 4.98 µM; hit rate 71% among 520; in the data active means inhibition above about 30%
S1P1 antagonist: S1P1 receptor antagonists, human, counter-screen for S1P4 antagonist project, cell-based. shares compounds with S1P4 antagonist. cell-based S1P1 antagonist counterscreen, inhibition. inhibition, % at 4.98 µM. hit rate 37% among 520; in the data active means inhibition above about 40%;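 further: receptor stimulated with S1P near its EC80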
Numbers stand for hits; 0 = inactive; - = no result shown; ! = not confirmed by another sample.

SMILES	S1P4 agonist	EP2 antag	EP2 modulator	Pf gamet viab	S1P3 antag	S1P4 antagonist	S1P4 antag cf	S1P1 antagonist
c1ccc(-c2cc(N3CCOCC3)nc(-c3ccccc3)n2)cc1	0	0	0	-	0	0	-	-
Cc1nc2ccc(NC(=O)c3nn(CC(C)C)c(=O)c4ccccc34)cc2s1	0	0	0	0	0	40	45	0
COc1ccccc1C(=O)OCc1nc(N)nc(Nc2ccccc2C)n1	0	0	0	0	0	107	0	0
COCCN=C1Sc2nc3c(C)cccc3cc2CN1Cc1ccco1	0	0	0	0	-	51	0	0
CCc1sc(C(=O)Nc2cc(Cl)ccc2N2CCCCC2)cc1C	0	0	0	-	-	0	-	-
COCCCn1c(N)c(-c2nc3ccccc3n2C)c2nc3ccccc3nc21	0	0	0	0	-	0	-	-
CCCN(CCC)S(=O)(=O)c1ccc(Cl)c([N+](=O)[O-])c1	0	0	0	0	0	52	100	0
CC1(C)CN=C(N(Cc2ccccc2)C(=O)Nc2ccccc2)S1	0	0	0	-	0	0	-	-
CCc1ccc(NC(=O)c2cc(C)on2)cc1	0	0	0	-	0	0	-	-
O=c1[nH]c(N2CCCC2)nc2c1CN(Cc1cc(F)ccc1F)CC2	-	0	0	-	-	-	-	-
N#CCSc1nnc(SCC#N)s1	0	0	0	0	0	32	0	0
CCOC(=O)C1=C(N)OC2=C(C(=O)CC(C)(C)C2)C1c1ccco1 (stereo not drawn)	0	0	0	0	0	0	-	-
Cc1ccc(Oc2nc3ccccc3n3cccc23)cc1	0	0	0	0	-	0	-	-
O=C(C=C=Nc1ccccc1)C(=O)N=C=Cc1ccccc1	0	0	0	0	0	42	106	0
O=C(Nc1ccccc1)Nc1cc(OCC(F)(F)F)cc(OCC(F)(F)F)c1	0	0	0	-	0	101	112	0
O=C(Nc1cccc(Cl)c1)Nc1nccs1	0	0	0	0	0	35!	0	0
COc1ccccc1OCCN(C)C(=O)c1cnc(C(C)(C)C)nc1	-	0	0	-	-	-	-	-
CCc1nc(Cl)c(C#N)c2c1CSC(C)(C)C2	0	0	0	0	0	0	-	-
Cc1ccc(C(=O)N2CCN(c3ccc(N)cc3)CC2)cc1	-	0	0	-	-	-	-	-
COC(=O)COc1ccccc1C1C(C#N)=C(N)Oc2n[nH]c(C)c21 (stereo not drawn)	-	0	0	-	-	-	-	-
N#CCSc1nnc(N)s1	0	0	0	-	0	0	-	-
CC1CC(C)(C)Nc2ccc(OC(=O)c3ccco3)cc21 (stereo not drawn)	0	0	0	-	0	0	-	-
CCC(=O)OCCNc1cc(Sc2nc3ccccc3[nH]2)c2nonc2c1[N+](=O)[O-]	0	0	0	-	0	36	110	0
CC(C)CC(=O)/C(=C\c1ccc(Cl)cc1Cl)n1cncn1	0	52	0	-	0	53	119	96
Nc1ccc2c(C(F)(F)F)cc(=O)oc2c1	0	0	0	-	0	46	45	0
O=C(O)CSc1nc2ccccc2s1	0	0	0	0	0	0	-	-
CCN(CC)C(=O)CN(c1cccc(Br)c1)S(C)(=O)=O	0	0	0	0	0	30	0	0
COc1ccc(/C=C(/C(=O)c2ccc(Cl)cc2Cl)n2cncn2)cc1	0	0	0	-	-	37	0	0

Bioassay records from PubChem BioAssay.
